# Assay results reported in PubChem BioAssay (NCI).
# The panel holds about 79,000 compounds, 15% with a hit somewhere; the sample as a whole holds those more often. Unmarked numbers belong to inactive results. The source made the active and inactive calls. Cut-off read from the data, not from the text of the source: active = growth inhibition above about 70%; inactive = the rest.
# How the values were obtained:
# [1] = NCI Yeast Anticancer Drug Screen. Data for the rad50 strain (AID 155);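 note: 0% = growth of vehicle-only cultures of the same strain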; conditions: S. cerevisiae rad50 strain growth inhibition, stronger effect = higher value
# Summary of the method: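 Inhibition values express reduced yeast growth in compound-treated cultures relative to vehicle-treated controls.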
# [2] = NCI Yeast Anticancer Drug Screen. Data for the mec2-1 strain (AID 157); conditions: S. cerevisiae mec2-1 strain, stronger effect = higher value
# Summary of the method: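 Cells of the genetically defined mec2-1 yeast strain are incubated with test compound. Inhibition of growth is calculated against vehicle-treated controls.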
# [3] = NCI Yeast Anticancer Drug Screen. Data for the sgs1 mgt1 strain (AID 161);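 note: 0% = growth of cultures given vehicle only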; conditions: S. cerevisiae sgs1 mgt1 strain, stronger effect = higher value
# Summary of the method: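 Read-out: growth inhibition vs vehicle controls. Cells: mutant yeast strain deficient in DNA damage repair.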
# [4] = NCI Yeast Anticancer Drug Screen. Data for the cln2 rad14 strain (AID 165);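 note: 0% = growth equal to vehicle treated cultures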; conditions: S. cerevisiae cln2 rad14 strain, stronger effect = higher value
# Summary of the method: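 The screen exposed genetically defined yeast (cln2 rad14) to test compounds and scored growth inhibition relative to vehicle-treated controls.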
# [5] = NCI Yeast Anticancer Drug Screen. Data for the bub3 strain (AID 167); conditions: S. cerevisiae bub3 mutant strain, stronger effect = higher value
# Summary of the method: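 Steps: expose the mutant yeast strain to compound; grow alongside vehicle-treated cultures; measure growth; express inhibition against the vehicle cultures.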
# [6] = NCI Yeast Anticancer Drug Screen. Data for the mlh1 rad18 strain (AID 175); conditions: S. cerevisiae mlh1 rad18 strain growth inhibition, stronger effect = higher value
# Summary of the method: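 Compound-treated yeast growth, normalised to vehicle controls. Strain bears defined DNA repair mutations.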
# [7] = at 5.0 µM (retest, dose inferred, filed as 0.5)
# [8] = at 50.0 µM (retest, dose inferred, filed as 5.0)
Compound,"growth inhibition [1, 7]","growth inhibition [1, 8]",growth inhibition ([1]; at 50.0 µM),"growth inhibition [2, 7]","growth inhibition [2, 8]",growth inhibition ([2]; at 50.0 µM),"growth inhibition [3, 7]","growth inhibition [3, 8]",growth inhibition ([3]; at 50.0 µM),"growth inhibition [4, 7]","growth inhibition [4, 8]",growth inhibition ([4]; at 50.0 µM),"growth inhibition [5, 7]","growth inhibition [5, 8]",growth inhibition ([5]; at 50.0 µM),"growth inhibition [6, 7]","growth inhibition [6, 8]",growth inhibition ([6]; at 50.0 µM)
NC(Cc1ccccc1)c1ccc2cccc3c2c1CC3 (configuration not stated),-5%,4%,0.3%,-5%,8%,33.8%,-2%,25%,5.55%,-6%,-1%,-4.25%,-2%,9%,21.1%,-2%,34%,51.5%
Clc1cc(Cl)c(OCCOCCI)c(Cl)c1,0%,13%,28.1%,2%,12%,9.15%,1%,11%,16.1%,1%,-25%,14.4%,10%,42%,48%,-3%,5%,34%
CN(C)c1ccc(/C=C/c2ccnc3ccccc23)c(O)c1,0%,-6%,57%,-4%,-4%,28.6%,0%,-6%,58.9%,3%,-3%,34%,-4%,-6%,40.9%,-8%,-2%,68.8%
COc1c(C(=O)/C(=N/Nc2ccccc2)C(C)=O)c(O)c(OC)c2occc12,-2%,94% (active),45.7%,-18%,87% (active),52.5%,-39%,82% (active),73.2% (active),-19%,91% (active),33%,-32%,92% (active),47.8%,2%,90% (active),68.8%
CCO/C=C1N=C(/C=C/c2ccc(Cl)cc2)OC/1=O,5%,31%,28.4%,7%,13%,32.8%,14%,19%,47%,8%,43%,-38.7%,14%,29%,22.6%,1%,25%,40.8%
CC1=C(C(=O)Nc2cc(C)ccc2C)C(c2cccc([N+](=O)[O-])c2)C(C(=O)Nc2cc(C)ccc2C)=C(C)N1,8%,49%,-12.3%,19%,72% (active),34.5%,19%,34%,26.7%,5%,61%,19.2%,17%,74% (active),29.6%,17%,65%,31.6%
C#CC(CC)(CC)N=Cc1cc(Cl)cc(Cl)c1O,65%,94% (active),89.2% (active),42%,97% (active),91.8% (active),58%,99% (active),92% (active),41%,72% (active),88.7% (active),51%,66%,90.7% (active),69%,98% (active),90.5% (active)
CCOC(=O)c1sc2[n+](c1C)C(=O)/C(=C/c1ccc([N+](=O)[O-])cc1)S2,4%,71% (active),95.5% (active),4%,74% (active),96.9% (active),16%,86% (active),97% (active),-4%,79% (active),90.5% (active),-23%,46%,96.8% (active),23%,89% (active),97% (active)
CCN(CC)CC(O)c1ccc(/C=C/c2ccc(Cl)cc2)cc1 (configuration not stated),12%,95% (active),98.1% (active),6%,97% (active),98% (active),8%,98% (active),58.5%,12%,97% (active),98.7% (active),17%,96% (active),98.6% (active),15%,97% (active),98.4% (active)
